# Among all 1,800 compounds or so, about 1,400 (78%) were called active. About 2% were inconclusive and are not listed.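 How the source made its calls: active means fitted curve crossing a set activation limit at or below the highest valid dose tested; inconclusive means flat fit at 30 to 70% activation, or poor fit; inactive means the rest, including signal decreases.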 The set was probably picked from earlier hits. A selection follows. Entries with a potency or affinity are not part of this list.
# Test: N-linked glycosylation inhibitors, luciferase reporter, dose response, D54 ERlucT cells, luminescence, cherry-picks (AID 624491);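 further: signal gain reflects blocked N-linked glycosylation of a luciferase reporter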
# Settings: 24 h, 100% = twice neutral-control luminescence; series mostly up to 19.5 µM; activation (NLG inhibition): at the top concentration
row,SMILES,activation (NLG inhibition)
1,COc1ccc(NC(=O)C2Cc3c(-c4ccc5c(c4)OCO5)ccnc3O2)cc1 (stereo not given),-4.2% (inactive)
2,O=C(O)c1ccccc1OC(C(=O)Nc1cc(Cl)cc(Cl)c1)c1ccccc1 (stereo not given),173% (inactive)
3,CCOc1cc(S(=O)(=O)NCc2ccc(OC)cc2)c(OCC)cc1-n1cnnn1,74.3% (inactive)
4,CCOc1ccc2c(c1)C(=NNC(=O)c1ccncc1)c1cc(OCC)ccc1-2,12.9% (inactive)
5,O=C(Nc1cccc(C(F)(F)F)c1)c1sc(Cl)nc1C(F)(F)F,6.11% (inactive)
6,Cc1cc(O)c(NC(=O)c2cc([N+](=O)[O-])ccc2Cl)cc1C,41.7% (inactive)
7,O=C(Cc1cccs1)NCCS(=O)(=O)N1CCN(c2ccccc2F)CC1,31.5% (inactive)
8,CCCn1c2ccccc2c2cnn(CC(=O)NC3CCCC(C)C3C)c(=O)c21 (stereo not given),9.84% [at 5 µM] (inactive)
9,CNC(=O)COC(=O)c1ccccc1C(=O)c1ccc(Cl)c([N+](=O)[O-])c1,11% [at 1.2 µM] (inactive)
10,CCc1ccc(NC(=O)Cn2c(=O)n(CCC(=O)NC3CCN(Cc4ccccc4)CC3)c(=O)c3ccccc32)cc1,133% (inactive)
11,COc1ccc(CN(C(=O)c2ccc(CN3CCOCC3)o2)C(C(=O)NCC2CCCO2)c2ccc(F)cc2)cc1 (stereo not given),2.01% (inactive)
12,O=C1OC(c2ccc(F)cc2)CC1CN1CCOCC1 (stereo not given),13.6% (inactive)
13,Nc1c(C(=O)c2ccccc2)sc2nsc(SCCN3CCOCC3)c12,28.1% (inactive)
14,COC(=O)Nc1ccc(S(=O)(=O)N2CCCc3ccccc32)cc1,-4.31% (inactive)
15,CCOc1ccc2[nH]c(=O)c(CN(Cc3ccc(F)cc3)C(=O)c3ccco3)cc2c1,31.5% (inactive)
16,O=C(N/N=C/c1cccnc1)c1cc(-c2ccc(Br)cc2)nc2ccccc12,9.58% (inactive)
17,CC1Nc2ncnc(N3CCc4ccccc4C3)c2N(Cc2ccc(Br)cc2)C1=O (stereo not given),41.9% (inactive)
18,COc1ccc(CN2C(=O)C(C)Nc3ncnc(N4CCc5ccccc5C4)c32)cc1 (stereo not given),6.37% (inactive)
19,Cc1cccc2[nH]c3c(N4CCC5(CC4)OCCO5)ncnc3c12,23.9% (inactive)
20,COc1ccc(Cn2c(=O)c3[nH]cnc3n(-c3ccccc3C)c2=O)cc1,41.5% (inactive)
21,O=C(Nc1ccccc1)N1CCC(c2nc(-c3ccc(S(=O)(=O)N4CCOCC4)cc3)no2)CC1,17.9% (inactive)
22,COc1cc(/C=C/C(=O)c2ccc(Cl)s2)cc(OC)c1O,11.1% (inactive)

row,SMILES,activation (NLG inhibition)
1,COc1ccc(/C=C/C(=O)c2ccc3c4c(cccc24)CC3)cc1,41.7% (inactive)
2,COc1cc(O)c(C(=O)/C=C/c2ccccc2)c(OC)c1,18.2% (inactive)
3,COc1ccc(/C=C2\CN(Cc3ccccc3)C/C(=C\c3ccc(OC)cc3)C2=O)cc1,-8.86% (inactive)
4,CN1C/C(=C\c2ccc(N3CCOCC3)cc2)C(=O)/C(=C/c2ccc(N3CCOCC3)cc2)C1,-8.7% (inactive)
5,COc1ccc(C(=O)/C=C/c2ccc(OC3CSC3)cc2)cc1OC,55.4% (inactive)
6,CCOc1ccc(/C=C/C(=O)c2ccccc2)cc1OC,28.2% (inactive)
7,COc1ccc(C2=Nn3c(nnc3-c3ccco3)SC2)cc1,68.5% (inactive)
8,COc1ccc(C2=Nn3c(nnc3-c3ccc(OC)cc3)SC2)cc1,7.21% (inactive)
9,COc1ccc(OC)c(-c2nnc3n2N=C(c2ccc(OC)c(OC4CCCC4)c2)CS3)c1,-3.46% (inactive)
10,COc1ccc2nc(-c3ccco3)c(-c3ccco3)nc2c1,2.38% (inactive)
11,O=S1(=O)C=CC(Nc2cccc(Cl)c2)C1 (stereo not given),19.2% (inactive)
12,O=C(CSc1nc2nc(-c3cccs3)cc(C(F)(F)F)c2c(=O)[nH]1)C(F)(F)F,36.6% (inactive)
13,Cc1ccc(C)n1-c1ccc(C(=O)/C=C/N(C)C)cc1,5.31% (inactive)
14,Cc1ccc(-c2cc(NC(=O)CCl)n(-c3ccccc3)n2)cc1,-70.1% (inactive)
15,CCOc1ccccc1NC(=O)Cn1nnc(C(=O)NCc2ccc3c(c2)OCO3)c1N,46.6% (inactive)
16,COc1cc(Cl)c(C)cc1NC(=O)CN1CCN(C(=O)C2CC2)CC1,21.3% (inactive)
17,COc1ccc(NC(=O)C2Cc3c(-c4cccc(C(C)=O)c4)ccnc3O2)cc1 (stereo not given),16.6% (inactive)
18,CCNC(=O)COc1ccc(/C=C2\COc3ccccc3C2=O)cc1OC,19.8% [at 5 µM] (inactive)
19,CN(Cc1ccc(Cl)s1)C(=O)CCl,-17.1% (inactive)
20,CCN(CC(=O)NCc1ccc(F)cc1)C(=O)/C=C/c1ccc(OC)c(S(=O)(=O)NC(C)C)c1,40% (inactive)
21,CN1C(=O)c2cccc3c(S(=O)(=O)Nc4ccccc4F)ccc1c23,52.8% (inactive)
22,CCN(CC)CCCNC(=O)c1cc2c(=O)n(CC)c3ccccc3c2s1,21.5% (inactive)

row,SMILES,activation (NLG inhibition)
1,COc1cc(C2=NOC(C(=O)NCc3cccs3)C2)cc(OC)c1OC (stereo not given),26.4% (inactive)
2,CCOC(=O)Nc1c2ccccc2nc2ccccc12,62.4% (inactive)
3,O=C(O)c1ccc(CN2C(=O)c3cccc4c([N+](=O)[O-])ccc(c34)C2=O)cc1,-46.8% (inactive)
4,Cc1noc(C)c1COc1ccc(C(=O)NNC(=O)c2ccccc2)cc1,44.8% (inactive)
5,CC[C@@]1(c2ccccc2OC)ON(c2ccccc2C(F)(F)F)C1=O,10.9% (inactive)
6,COc1ccccc1C1=NOC(COc2ccc3c(C)cc(=O)oc3c2)C1 (stereo not given),33.4% (inactive)
7,COc1cccc(C(=O)Nc2ncc3c(n2)CC(c2ccc(OC)cc2OC)CC3=O)c1 (stereo not given),37.5% (inactive)
8,Cc1nc2c3cc(F)ccc3n(CCN3CCCCC3)c2s1,35.5% (inactive)
9,NNC(=O)c1ccc2nc(-c3ccc(Br)cc3)cn2c1,610% (inactive)
10,Cc1ccc(-c2cc(C(=O)N/N=C/c3c[nH]c4ccccc34)[nH]n2)cc1,30.9% (inactive)
11,COc1ccc(CCn2c(=N)c(C(=O)NC3CCCC3)cc3c(=O)n4ccccc4nc32)cc1OC,55.9% (inactive)
12,COc1cc2cc(C(c3nnnn3C(C)(C)C)N3CCc4ccccc4C3)c(=O)[nH]c2cc1OC (stereo not given),18% (inactive)
13,Cc1cccc(N2CCN(C(=O)c3ccc(Cl)c(S(=O)(=O)NCc4ccco4)c3)CC2)c1C,29.6% (inactive)
14,C=CCN(CC=C)C(=O)CN1C(=O)NC(C)(c2ccc3cc(OC)ccc3c2)C1=O (stereo not given),3.96% [at 5 µM] (inactive)
15,NC(=O)/C=C\C(=O)Nc1cccc(C(F)(F)F)c1,-15.6% (inactive)
16,O=S(=O)(Nc1cccc2cccnc12)c1ccc(S(=O)(=O)N2CCCC2)cc1,-10.1% (inactive)
17,CCN(CC)C(=O)CSc1nc2c(sc(=S)n2-c2ccccc2)c(=O)n1Cc1ccco1,10.5% (inactive)
18,Cc1cc(NC(=O)CSc2nc(C3CC3)nc3sc(C)c(C)c23)no1,17.8% (inactive)
19,COc1ccc(N(CC(=O)Nc2cc(Cl)ccc2OC)S(=O)(=O)c2c(C)noc2C)cc1,15.9% (inactive)
20,Cc1cc(Br)ccc1NC(=O)CCCOc1cc(=O)n(C)c2ccccc12,30.6% (inactive)
21,N#Cc1c(NC(=O)c2cnccn2)sc2c1CCCC2,6.08% (inactive)

# Source: PubChem BioAssay AID624491 (Broad Institute, 2012)
